# An excerpt weighted towards active compounds, which were near 1.6% of everything screened.
# KCNQ2 inh = rat KCNQ2 potassium channel inhibitors, primary screen, cell-based, CHO-K1, FluxOR thallium flux, B-score | 20 min; active compounds read low | 1.1% of 310,000 active | B-score at 10 µM | Potassium voltage-gated channel subfamily KQT member 2 (Rattus norvegicus), O88943;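 active = fluorescence ratio B-score at most minus 3 library SDs, with starting brightness B-score within 2 library SDs, cut at about -5.5 in these data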
# KCNQ2 pot = potentiators of rat KCNQ2 potassium channel; CHO-K1 KCNQ2, FluxOR thallium flux fluorescence; active compounds read high; 0.54% of 310,000 active; AID 2239, 2010; B-score at 10 µM; Potassium voltage-gated channel subfamily KQT member 2 (Rattus norvegicus), O88943;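 active = fluorescence ratio B-score at least 3 SD of library B-scores, with initial fluorescence B-score within 3 of them, cut at about 5.3 in these data; same plate scores as AID 2156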;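 note: B-score of peak minus minimum over baseline fluorescence ratio after K+ and Tl+ stimulus; positive B-score means potentiation of KCNQ2 with more thallium influx and brighter signal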
# KCNQ2 block conf = rat KCNQ2 potassium channel inhibitors, confirmation, cell-based, thallium flux | shares compounds with KCNQ2 inh | KCNQ2-expressing cells, inhibition; active compounds read low | activity change, negative = inhibition, % at 10 µM | 57% of 1,000 active | AID 493025, 2011;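 note: 0% = vehicle wells and values are ratio percent relative to vehicle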
# KCNQ1 spec = human KCNQ1 channel inhibition, counter-screen for KCNQ2 inhibitor project, cell-based, FluxOR thallium flux; activity change, negative = inhibition, % at 10 µM; AID 493026, 2011; KCNQ1-expressing cells, FluxOR thallium flux fluorescence; active compounds read low; 15% of 1,000 active; shares compounds with KCNQ2 inh;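 active = activity change at least 3 SD of negative controls below their mean in both duplicate wells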;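 note: CHO cells stably transfected with KCNQ1 and depolarized by potassium stimulus; peak minus minimum fluorescence over baseline after thallium addition; 0% = vehicle negative control and -100% = blank without thallium stimulus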
# Target sequence (P51787 whole entry, looked up): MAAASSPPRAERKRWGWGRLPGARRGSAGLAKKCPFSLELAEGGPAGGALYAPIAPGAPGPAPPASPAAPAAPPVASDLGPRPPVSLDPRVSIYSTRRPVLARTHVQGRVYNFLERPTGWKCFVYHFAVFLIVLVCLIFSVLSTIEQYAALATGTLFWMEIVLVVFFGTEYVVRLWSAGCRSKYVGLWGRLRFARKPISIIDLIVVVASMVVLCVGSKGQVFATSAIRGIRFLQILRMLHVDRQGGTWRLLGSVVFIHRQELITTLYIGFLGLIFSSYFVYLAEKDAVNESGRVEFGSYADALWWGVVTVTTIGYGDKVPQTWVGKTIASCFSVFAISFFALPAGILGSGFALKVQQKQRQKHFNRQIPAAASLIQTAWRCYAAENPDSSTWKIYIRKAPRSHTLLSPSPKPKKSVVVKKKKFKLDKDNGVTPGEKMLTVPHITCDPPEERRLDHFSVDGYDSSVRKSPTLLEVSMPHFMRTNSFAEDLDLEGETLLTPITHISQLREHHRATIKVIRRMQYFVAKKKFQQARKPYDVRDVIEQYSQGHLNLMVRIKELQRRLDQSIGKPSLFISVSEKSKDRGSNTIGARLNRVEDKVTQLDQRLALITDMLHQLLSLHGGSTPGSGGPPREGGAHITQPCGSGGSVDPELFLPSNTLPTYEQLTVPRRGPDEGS
# CHO Tl ctr = thallium flux change in parental CHO cells, counter-screen for KCNQ2 inhibitor project. AID 493029, 2011. activity change, % at 10 µM. 14% of 1,000 active. shares compounds with KCNQ2 inh. active compounds read low;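 note: 0% = vehicle negative controls with stimulus buffer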
# KCNQ2 inh confirm = rat KCNQ2 channel inhibitors, confirmation, cell-based, automated patch clamp, single concentration | shares compounds with KCNQ2 inh | KCNQ2-expressing cells, automated patch clamp current | calls only at 10 µM | 49% of 550 active
# An asterisk follows results filed as active; i = inactive; · = not tested or not shown; + = active, no number. Unless noted, the rule behind the calls is not given here.
SMILES,KCNQ2 inh,KCNQ2 pot,KCNQ2 block conf,KCNQ1 spec,CHO Tl ctr,others
C=CCn1c(COc2ccc(F)cc2)nnc1SCC(=O)NC1CCS(=O)(=O)C1 (stereo not drawn),i,0.57,·,·,·,
Clc1ccc(/C=N/NC(=Nc2ccccc2)c2ccccn2)c(Cl)c1,-8.2*,-8.2,-28%*,i,i,KCNQ2 inh confirm=+
C=CCSc1nc2c(c(C3CC=CCC3)c1C#N)CCC2 (stereo not drawn),-12*,-12,-32%*,-31%*,-22%*,KCNQ2 inh confirm=i
CCC(=O)N1CCc2cc(Br)cc(S(=O)(=O)NCc3ccccc3OC)c21,i,0.02,·,·,·,
CN(C)CCCNC(=O)c1ccc(-c2nc(-c3ccc(Cl)cc3)cs2)cc1,-12*,-12,-22%*,i,i,KCNQ2 inh confirm=i
O=C(NC(=S)NNC(=O)c1ccccc1O)c1ccccc1,i,·,·,·,·,
Cc1cc(CN(C)C)c(O)c(C2(C)CCCCC2)c1,-9.1*,-9.1,i,i,i,
CC1CN(CCc2ccccc2)c2nc3c(c(=O)n(C)c(=O)n3C)n2C1 (stereo not drawn),i,2,·,·,·,
CC(C#Cc1ccc2c(c1)COc1c3ccccc3nn1-2)OC(C)(C)C (stereo not drawn),i,·,·,·,·,
CN(C)S(=O)(=O)c1ccc(N2CCCC2)c(C(=O)NNC(=O)COc2ccccc2F)c1,-8.3*,-8.3,-22%*,i,i,KCNQ2 inh confirm=+
O=C(c1nc2ccc(Cl)cn2c1CN1CCC(O)CC1)N1CCc2ccccc2C1,i,0.37,·,·,·,
CCOC(=O)CSc1nnc(CNc2ccc(Cl)cc2)n1-c1ccccc1,-8.9*,-8.9,i,i,i,
Cc1cc(C(=O)CSc2ccc(Cl)cc2)cc(C)c1OC(=S)N(C)C,-8.7*,-8.7,i,i,i,
CC(Oc1cccc(Cl)c1)C(=O)Nc1cc(S(=O)(=O)N2CCOCC2)ccc1N1CCCC1 (stereo not drawn),i,·,·,·,·,
COc1ccccc1CNC(=O)COC(=O)c1cccc(S(=O)(=O)N2CCCCC2)c1,i,·,·,·,·,
COc1ccccc1/C=C/C1(C(=O)NC2CCCC2)CC(=O)N1c1ccccc1 (stereo not drawn),i,0.35,·,·,·,
O=C1CC(c2cccs2)c2ccc3ccccc3c2N1 (stereo not drawn),i,1.2,·,·,·,
CCCn1c(CNC(=O)Cc2ccccc2)nc2ccccc21,-6.7*,-6.7,i,i,i,
CC1(C)CCCN(C(=O)N2c3ccccc3Sc3ccccc32)C1,-8.6*,-8.6,i,i,i,
CNC(=O)c1cc(S(=O)(=O)Nc2ccc3c(c2)OCO3)ccc1C,i,0.05,·,·,·,
Cc1cc(C)c(NC(=O)/C=C\C(=O)O)c(Cl)c1,i,·,·,·,·,
Cc1nc(Nc2ccc(Cl)cc2)c(C#N)c(=O)[nH]1,i,0.04,·,·,·,
CC(C)[C@H](NC(=O)N1CCn2c1nc1ccccc12)C(=O)NCc1ccccc1Cl,-8.1*,-8.1,-34%*,-32%*,-24%*,KCNQ2 inh confirm=+
CC(=O)c1cccc(OCc2cc(C(=O)NCCC3=CCCCC3)no2)c1,i,·,·,·,·,
O=C(N/N=C/c1ccccn1)c1sc2ccccc2c1Cl,i,14*,·,·,·,
SMILES,KCNQ2 inh,KCNQ2 pot,KCNQ2 block conf,KCNQ1 spec,CHO Tl ctr,others
O=C(CNc1ccccc1OC(F)F)N1CCc2ccccc21,i,·,·,·,·,
COc1ccc(-c2csc(N=C(N)N)n2)cc1,i,1.3,·,·,·,
CCOC(=O)c1cnc(-n2nc(C)cc2C)nc1NC1CCCCC1,-8.9*,-8.9,-33%*,i,i,KCNQ2 inh confirm=+
O=C(Cn1nc(-c2ccccc2)ccc1=O)Nc1ccc(N2CCN(C(=O)c3cccs3)CC2)cc1,i,·,·,·,·,
Cc1ccc(S(=O)(=O)N2CCN(C(=O)CC(C)n3nc(C)c(Cl)c3C)CC2)cc1 (stereo not drawn),i,0.44,·,·,·,
CCOc1cc(CNc2ccc(N(C)C)cc2)cc(Br)c1OCC(=O)NC(C)(C)C,i,·,·,·,·,
CCCCS(=O)(=O)N1CCN(S(=O)(=O)c2ccc(Cl)s2)CC1,i,·,·,·,·,
Nc1ccc(S(=O)(=O)c2ccccc2)nc1,i,·,·,·,·,
CCCCN(CC)CCNC(=O)c1cc2c(-c3ccc(Cl)cc3)nn(C)c2s1,-8.4*,-8.4,-35%*,i,i,KCNQ2 inh confirm=i
Cc1ccc(-c2nnc(SCC(=O)NNC(=O)COc3cccc4ccccc34)n2C)cc1,i,0.29,·,·,·,
